Consider 20 molecules from the supplement of paper PMC12045047.

Structures can show the parent of a compound that is named as a salt. A number with no mark means an inactive call.

The first assay concerns primary human airway basal cells (HBEC, luciferase-transduced). The assay is described as follows: proliferation (luciferase bioluminescence) Z score relative to plate mean; higher = more proliferation / more cells, active = 1.96 or more. The conditions noted are these: donor: 1; 0.5 µM; library: ENZO Libraries; 4 days. Here is the method: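 Primary human bronchial epithelial (airway basal) cells from two donors, lentivirally transduced with pHIV-Luc-ZsGreen, were seeded at 2000 cells/well in 384-well plates in FAD medium with ENZO or Prestwick library compounds and cultured for 4 days. Luciferin was then added and bioluminescence was read as a measure of cell number. Relative light units were converted to Z scores against the plate, and the mean of triplicate wells is reported.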
As for `CCOC(=O)C1=CN(Cc2ccccc2)C=C(C(=O)OCC)C1c1ccccc1`, the proliferation was 0.415.

Regarding `NCC1CCC(C(=O)N[C@@H](Cc2ccccc2)C(=O)Nc2ccc(CC(=O)O)cc2)CC1` (stereo not given in full), the proliferation is 0.228.

Turning to `O=C(CCCCCCC(=O)NO)NO` [Suberoyl bis-hydroxamic acid], the proliferation is 0.147.

As to `O=C(CCCN1C(=O)c2cccc3cccc(c23)C1=O)NO` [Nullscript], the proliferation was 0.202.

As for `N#CC(=Cc1ccc2[nH]ccc2c1)C(N)=C(C#N)C#N`, the proliferation is 0.0615.

With `CC[C@H](C)[C@H](N)C(=O)N1CCSC1` [P32/98 hemifumarate salt], the proliferation was -0.342.

Regarding `N#CC(C#N)=C(N)/C(C#N)=C/c1cc(O)c(O)c(O)c1`, the proliferation is -0.239.

Consider `Oc1c2ccccc2c2c3c(cccc13)N=N2`, for which the proliferation is 0.134.

As to `Oc1ccc(/C=C/c2cc(O)cc(O)c2)cc1` [Resveratrol], the proliferation was 1.08.

`CC(C)(C)c1cc(C=C(C#N)C(N)=S)cc(C(C)(C)C)c1O`: the proliferation is -0.666.

Regarding `O=c1c(-c2ccc(O)cc2)coc2cc(O)cc(O)c12` [Genistein], the proliferation was 0.674.

In the case of `O=C1Nc2ccccc2/C1=C1/Nc2ccccc2C1=O` [Indirubin], the proliferation was -0.759.

Turning to `O=C[C@@H]1CCCN1C(=O)[C@@H]1CCCN1C(=O)OCc1ccccc1` [Z-Prolyl-prolinal], the proliferation was -0.531.

In the case of `CO[C@@H]1[C@H](OC(=O)/C=C/C=C/C=C/C=C/C(=O)O)CC[C@]2(CO2)[C@H]1[C@@]1(C)O[C@@H]1CC=C(C)C` [Fumagillin], the proliferation is -1.58.

Consider `N=C(N)Nc1ccc(C(=O)Oc2ccc3cc(C(=N)N)ccc3c2)cc1` [Nafamostat mesylate], for which the proliferation was 0.0117.

For the molecule `Cc1cc2ncc(-c3ccccc3)nc2cc1C`, the proliferation is 5.22 (active).

Take `CCC(C)[C@H](NS(=O)(=O)c1cccc2ccccc12)C(=O)N[C@H](C=O)Cc1c[nH]c2ccccc12` (stereo not given in full): the proliferation is -0.192.

With `CSCCC(C=O)NC(=O)C(CC(C)C)NC(=O)[C@H](CC(C)C)NC(C)=O` (stereo not given in full) [Calpain Inhibitor II (ALLM)], the proliferation is 0.241.

With `O=c1ncccn1[C@@H]1O[C@H](CO)[C@@H](O)[C@H]1O` [Zebularine], the proliferation is -0.238.

Take `NC(N)=NCCC[C@H](NC(=O)[C@@H]1CCCN1C(=O)[C@H](N)Cc1ccccc1)C(=O)CCl`: the proliferation is 0.533.

The same assay, now with this note: donor: 1; 5 µM; library: ENZO Libraries; 4 days.
As for `CCOC(=O)C1=CN(Cc2ccccc2)C=C(C(=O)OCC)C1c1ccccc1`, the proliferation was 0.65.

For `NCC1CCC(C(=O)N[C@@H](Cc2ccccc2)C(=O)Nc2ccc(CC(=O)O)cc2)CC1` (stereo not given in full), the proliferation was 0.079.

`O=C(CCCCCCC(=O)NO)NO` [Suberoyl bis-hydroxamic acid]: the proliferation was -0.101.

As to `O=C(CCCN1C(=O)c2cccc3cccc(c23)C1=O)NO` [Nullscript], the proliferation was -0.00941.

Regarding `N#CC(=Cc1ccc2[nH]ccc2c1)C(N)=C(C#N)C#N`, the proliferation was -0.386.

With `CC[C@H](C)[C@H](N)C(=O)N1CCSC1` [P32/98 hemifumarate salt], the proliferation is -0.616.

Take `N#CC(C#N)=C(N)/C(C#N)=C/c1cc(O)c(O)c(O)c1`: the proliferation is -0.228.

With `Oc1c2ccccc2c2c3c(cccc13)N=N2`, the proliferation is -0.168.

Regarding `Oc1ccc(/C=C/c2cc(O)cc(O)c2)cc1` [Resveratrol], the proliferation was 3.39 (active).

On to `CC(C)(C)c1cc(C=C(C#N)C(N)=S)cc(C(C)(C)C)c1O`, for which the proliferation was -0.702.

Consider `O=c1c(-c2ccc(O)cc2)coc2cc(O)cc(O)c12` [Genistein], for which the proliferation was 2.14 (active).

With `O=C1Nc2ccccc2/C1=C1/Nc2ccccc2C1=O` [Indirubin], the proliferation is -1.2.

For `O=C[C@@H]1CCCN1C(=O)[C@@H]1CCCN1C(=O)OCc1ccccc1` [Z-Prolyl-prolinal], the proliferation was -0.515.

As for `CO[C@@H]1[C@H](OC(=O)/C=C/C=C/C=C/C=C/C(=O)O)CC[C@]2(CO2)[C@H]1[C@@]1(C)O[C@@H]1CC=C(C)C` [Fumagillin], the proliferation is -0.343.

Turning to `N=C(N)Nc1ccc(C(=O)Oc2ccc3cc(C(=N)N)ccc3c2)cc1` [Nafamostat mesylate], the proliferation was -0.0211.

Take `Cc1cc2ncc(-c3ccccc3)nc2cc1C`: the proliferation is 2.1 (active).

As for `CCC(C)[C@H](NS(=O)(=O)c1cccc2ccccc12)C(=O)N[C@H](C=O)Cc1c[nH]c2ccccc12` (stereo not given in full), the proliferation was -0.56.

For `CSCCC(C=O)NC(=O)C(CC(C)C)NC(=O)[C@H](CC(C)C)NC(C)=O` (stereo not given in full) [Calpain Inhibitor II (ALLM)], the proliferation was -0.104.

Turning to `O=c1ncccn1[C@@H]1O[C@H](CO)[C@@H](O)[C@H]1O` [Zebularine], the proliferation is 0.0287.

As for `NC(N)=NCCC[C@H](NC(=O)[C@@H]1CCCN1C(=O)[C@H](N)Cc1ccccc1)C(=O)CCl`, the proliferation is -0.142.
